# Source: PubChem BioAssay (Tox21)
# Results filed as inconclusive are left out. Activity calls are given as the source filed them. The call rests on the fitted dose curve; in most records, active means well fitted curve in the direction sought with a large enough effect in the repeat runs; inconclusive means weak or mixed curves; inactive means no such curve, though single readings can be large; an effect the other way counts as inactive or inconclusive.
# Test: qHTS assay to identify small molecule antagonists of the estrogen related receptor signaling pathway with the pleiotropic PPARgamma coactivator (PGC) cell viability counter screen (AID 1224822;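 further: viability read after 17.5 h compound exposure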)
# Conditions: ERR/PGC reporter cell line viability counter screen; series mostly up to 46.1 µM; viability change, negative = cytotoxic: at the top concentration
# Method in brief: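 Multiplexed viability counter screen run in PGC/ERR cells treated with compounds for 17.5 h at 37 C; live-cell protease signal measured by CellTiter-Fluor fluorescence.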
# On the % scale 0 is the no-effect control and ±100 the full control effect; potency means the concentration at half of the fitted maximal effect.
SMILES,"viability change, negative = cytotoxic",Potency
Nc1ncnc2c1ncn2C1CCCO1 (stereo unspecified),5.85% (inactive),
CC(C)Cc1ccc([C@H](C)C(=O)O)cc1,2.51% (inactive),
CC(C)(C)c1onc(OCP(=O)(O)O)c1CC(N)C(=O)O (stereo unspecified),,inactive
CNCCNS(=O)(=O)c1cccc2cnccc12,-13.3% (inactive),
CC[N+](CC)(CC)CC(=O)Nc1c(C)cccc1C,0.103% (inactive),
CCOC(=O)C12CC1/C(=N/O)c1ccccc1O2 (stereo unspecified),7.38% (inactive),
O=[N+]([O-])c1cccc2cn[nH]c12,-1.41% (inactive),
NC(N)=[N+]1CCc2ccccc2C1,5.79% (inactive),
NCCCCN=C(N)N,3.17% (inactive),
NC(N)=NC(N)=Nc1cccc(Cl)c1,3.75% (inactive),
CS(=O)(=O)c1cccc(CNc2nc(Nc3ccc4c(c3)CCC(=O)N4)ncc2C(F)(F)F)c1,-18.5% (inactive),
CC(=O)NC[C@H]1CN(c2ccc(N3CCOCC3)c(F)c2)C(=O)O1,4.41% (inactive),
CCNc1nc2c(ncn2[C@H]2C[C@H](O)[C@@H](CO)O2)c(=O)[nH]1,-1.92% (inactive),
O=C(O)CCC(=O)N1CCCC1C(=O)O (stereo unspecified),14.4% (inactive),
O=C(O)c1cc(=O)cc(C(=O)O)[nH]1,7.04% (inactive),
Nc1ncnc2c1ncn2[C@@H]1O[C@H](COP(=O)(O)OP(=O)(O)OP(=O)(O)OP(=O)(O)OC[C@@H]2O[C@H](n3cnc4c(N)ncnc43)[C@@H](O)C2O)C(O)[C@H]1O (stereo partly specified),8.73% (inactive),
COc1ccc(-c2cc3ncc(C)n3c(Nc3ncccc3C(N)=O)n2)cc1OC,-26.6% (inactive),
CC(C)(Sc1ccc(CCN(CCCCC2CCCCC2)C(=O)NC2CCCCC2)cc1)C(=O)O,0.468% (inactive),
N[C@@H](Cc1ccc(O)c(O)c1)C(=O)O,4.5% (inactive),

SMILES,"viability change, negative = cytotoxic",Potency
Brc1ccc([C@H]2CN3CCSC3=N2)cc1,7.1% (inactive),
COc1ccc(-c2ccc(N)[n+](CCCC(=O)O)n2)cc1,12.8% (inactive),
NC1CCN(O)C1=O (stereo unspecified),2.34% (inactive),
O=C(O)C1=CCCNC1,11.7% (inactive),
COCCOc1cc2nc[nH]c(=O)c2cc1OCCOC,6.83% (inactive),
O=C1NC(=O)/C(=C/c2ccc3c(c2)OC(F)(F)O3)S1,7.12% (inactive),
COc1ccc2c(c1)c(CC(=O)O)c(C)n2Cc1ccc(Cl)cc1,8.12% (inactive),
O=Nc1c(-c2c(O)[nH]c3cc(Br)ccc23)[nH]c2ccccc12,,11.4 µM (active)
CNCCC(Oc1ccccc1C)c1ccccc1 (stereo unspecified),-6.83% (inactive),
O=C(OCCN1CCOCC1)C1(c2ccccc2)CCCCC1,-4.62% (inactive),
N[C@H](C(=O)O)[C@H](O)C(=O)O,1.12% (inactive),
CCCn1c(=O)c2[nH]c(-c3ccc(S(=O)(=O)O)cc3)nc2n(CCC)c1=O,5.76% (inactive),
N#CC(=C(\N)Sc1ccccc1N)/C(C#N)=C(/N)Sc1ccccc1N,-10.7% (inactive),
Cc1cc(Cn2cnc3c2C[C@@H](C(=O)O)N(C(=O)C(c2ccccc2)c2ccccc2)C3)ccc1N,6.17% (inactive),
NC1(C(=O)O)CC1,12.5% (inactive),
NOCC(=O)O,7.37% (inactive),
O=c1[nH]c(=O)c2nc3ccccc3nc2[nH]1,12% (inactive),
Brc1c(Br)c(Br)c2n[nH]nc2c1Br,0.445% (inactive),
O=c1onc2cnc3ccccc3n12,8.53% (inactive),

# Test: qHTS assay to identify small molecule agonists of the estrogen related receptor signaling pathway with the pleiotropic PPARgamma coactivator (PGC) (AID 1224823)
# Conditions: ERR/PGC reporter cell line, luciferase agonist mode; series mostly up to 46.1 µM; activation: at the top concentration
# Method in brief: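 Luminescence from One-Glo reagent (30 min, room temperature) was read after 18 h compound treatment at 37 C of PGC/ERR cells plated 6 h beforehand; compounds delivered in DMSO by pin tool.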
SMILES,activation,Potency
Nc1ncnc2c1ncn2C1CCCO1 (stereo unspecified),-1.28% (inactive),
CC(C)Cc1ccc([C@H](C)C(=O)O)cc1,3.99% (inactive),
CC(C)(C)c1onc(OCP(=O)(O)O)c1CC(N)C(=O)O (stereo unspecified),,inactive
CNCCNS(=O)(=O)c1cccc2cnccc12,-17.2% (inactive),
CC[N+](CC)(CC)CC(=O)Nc1c(C)cccc1C,1.41% (inactive),
CCOC(=O)C12CC1/C(=N/O)c1ccccc1O2 (stereo unspecified),-1.2% (inactive),
O=[N+]([O-])c1cccc2cn[nH]c12,5.2% (inactive),
NC(N)=[N+]1CCc2ccccc2C1,-5.66% (inactive),
NCCCCN=C(N)N,-1.96% (inactive),
NC(N)=NC(N)=Nc1cccc(Cl)c1,-6.7% (inactive),
CS(=O)(=O)c1cccc(CNc2nc(Nc3ccc4c(c3)CCC(=O)N4)ncc2C(F)(F)F)c1,2.9% (inactive),
CC(=O)NC[C@H]1CN(c2ccc(N3CCOCC3)c(F)c2)C(=O)O1,-4.14% (inactive),
CCNc1nc2c(ncn2[C@H]2C[C@H](O)[C@@H](CO)O2)c(=O)[nH]1,3.73% (inactive),
O=C(O)CCC(=O)N1CCCC1C(=O)O (stereo unspecified),6.74% (inactive),
O=C(O)c1cc(=O)cc(C(=O)O)[nH]1,1.16% (inactive),
Nc1ncnc2c1ncn2[C@@H]1O[C@H](COP(=O)(O)OP(=O)(O)OP(=O)(O)OP(=O)(O)OC[C@@H]2O[C@H](n3cnc4c(N)ncnc43)[C@@H](O)C2O)C(O)[C@H]1O (stereo partly specified),,15 µM (active)
COc1ccc(-c2cc3ncc(C)n3c(Nc3ncccc3C(N)=O)n2)cc1OC,-18.6% (inactive),
CC(C)(Sc1ccc(CCN(CCCCC2CCCCC2)C(=O)NC2CCCCC2)cc1)C(=O)O,1.18% (inactive),
N[C@@H](Cc1ccc(O)c(O)c1)C(=O)O,-4.88% (inactive),

SMILES,activation,Potency
Brc1ccc([C@H]2CN3CCSC3=N2)cc1,3.21% (inactive),
COc1ccc(-c2ccc(N)[n+](CCCC(=O)O)n2)cc1,6.14% (inactive),
NC1CCN(O)C1=O (stereo unspecified),4.81% (inactive),
O=C(O)C1=CCCNC1,-3.79% (inactive),
COCCOc1cc2nc[nH]c(=O)c2cc1OCCOC,2.8% (inactive),
O=C1NC(=O)/C(=C/c2ccc3c(c2)OC(F)(F)O3)S1,4.57% (inactive),
COc1ccc2c(c1)c(CC(=O)O)c(C)n2Cc1ccc(Cl)cc1,-0.155% (inactive),
O=Nc1c(-c2c(O)[nH]c3cc(Br)ccc23)[nH]c2ccccc12,,1.14 µM (active)
CNCCC(Oc1ccccc1C)c1ccccc1 (stereo unspecified),-8.39% (inactive),
O=C(OCCN1CCOCC1)C1(c2ccccc2)CCCCC1,-8% (inactive),
N[C@H](C(=O)O)[C@H](O)C(=O)O,-1.82% (inactive),
CCCn1c(=O)c2[nH]c(-c3ccc(S(=O)(=O)O)cc3)nc2n(CCC)c1=O,-5.08% (inactive),
N#CC(=C(\N)Sc1ccccc1N)/C(C#N)=C(/N)Sc1ccccc1N,-16.3% (inactive),
Cc1cc(Cn2cnc3c2C[C@@H](C(=O)O)N(C(=O)C(c2ccccc2)c2ccccc2)C3)ccc1N,-2.49% (inactive),
NC1(C(=O)O)CC1,2.55% (inactive),
NOCC(=O)O,-7% (inactive),
O=c1[nH]c(=O)c2nc3ccccc3nc2[nH]1,1.14% (inactive),
Brc1c(Br)c(Br)c2n[nH]nc2c1Br,-23.6% (inactive),
O=c1onc2cnc3ccccc3n12,15.8% (inactive),
